Assay [1] has as its target T1, Inhibitor of nuclear factor kappa-B kinase subunit epsilon (Homo sapiens) (UniProt Q14164).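 Note: reported values are averaged percent inhibition figures against human IKKε.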
T1 sequence (whole entry): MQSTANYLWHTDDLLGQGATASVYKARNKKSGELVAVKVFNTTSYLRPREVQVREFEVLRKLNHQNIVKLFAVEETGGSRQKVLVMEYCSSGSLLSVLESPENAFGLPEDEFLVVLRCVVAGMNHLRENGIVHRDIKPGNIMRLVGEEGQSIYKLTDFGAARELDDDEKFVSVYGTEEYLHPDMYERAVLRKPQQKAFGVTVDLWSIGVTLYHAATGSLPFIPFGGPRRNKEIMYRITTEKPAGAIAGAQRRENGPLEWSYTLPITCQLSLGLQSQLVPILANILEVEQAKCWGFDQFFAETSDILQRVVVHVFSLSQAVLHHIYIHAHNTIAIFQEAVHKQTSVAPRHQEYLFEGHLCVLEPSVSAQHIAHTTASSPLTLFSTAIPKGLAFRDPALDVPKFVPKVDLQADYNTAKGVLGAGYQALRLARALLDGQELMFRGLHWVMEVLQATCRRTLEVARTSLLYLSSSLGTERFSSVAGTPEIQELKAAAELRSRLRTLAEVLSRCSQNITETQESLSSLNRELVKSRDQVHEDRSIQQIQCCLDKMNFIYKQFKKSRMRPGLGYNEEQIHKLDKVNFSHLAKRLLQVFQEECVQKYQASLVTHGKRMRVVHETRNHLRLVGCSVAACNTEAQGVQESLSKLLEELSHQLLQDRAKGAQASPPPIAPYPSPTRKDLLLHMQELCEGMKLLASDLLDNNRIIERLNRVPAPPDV
Particulars: at 1 µM.

In assay [2] the target is T2, Serine/threonine-protein kinase Nek1 (Homo sapiens) (UniProt Q96PY6).
T2 sequence (whole entry): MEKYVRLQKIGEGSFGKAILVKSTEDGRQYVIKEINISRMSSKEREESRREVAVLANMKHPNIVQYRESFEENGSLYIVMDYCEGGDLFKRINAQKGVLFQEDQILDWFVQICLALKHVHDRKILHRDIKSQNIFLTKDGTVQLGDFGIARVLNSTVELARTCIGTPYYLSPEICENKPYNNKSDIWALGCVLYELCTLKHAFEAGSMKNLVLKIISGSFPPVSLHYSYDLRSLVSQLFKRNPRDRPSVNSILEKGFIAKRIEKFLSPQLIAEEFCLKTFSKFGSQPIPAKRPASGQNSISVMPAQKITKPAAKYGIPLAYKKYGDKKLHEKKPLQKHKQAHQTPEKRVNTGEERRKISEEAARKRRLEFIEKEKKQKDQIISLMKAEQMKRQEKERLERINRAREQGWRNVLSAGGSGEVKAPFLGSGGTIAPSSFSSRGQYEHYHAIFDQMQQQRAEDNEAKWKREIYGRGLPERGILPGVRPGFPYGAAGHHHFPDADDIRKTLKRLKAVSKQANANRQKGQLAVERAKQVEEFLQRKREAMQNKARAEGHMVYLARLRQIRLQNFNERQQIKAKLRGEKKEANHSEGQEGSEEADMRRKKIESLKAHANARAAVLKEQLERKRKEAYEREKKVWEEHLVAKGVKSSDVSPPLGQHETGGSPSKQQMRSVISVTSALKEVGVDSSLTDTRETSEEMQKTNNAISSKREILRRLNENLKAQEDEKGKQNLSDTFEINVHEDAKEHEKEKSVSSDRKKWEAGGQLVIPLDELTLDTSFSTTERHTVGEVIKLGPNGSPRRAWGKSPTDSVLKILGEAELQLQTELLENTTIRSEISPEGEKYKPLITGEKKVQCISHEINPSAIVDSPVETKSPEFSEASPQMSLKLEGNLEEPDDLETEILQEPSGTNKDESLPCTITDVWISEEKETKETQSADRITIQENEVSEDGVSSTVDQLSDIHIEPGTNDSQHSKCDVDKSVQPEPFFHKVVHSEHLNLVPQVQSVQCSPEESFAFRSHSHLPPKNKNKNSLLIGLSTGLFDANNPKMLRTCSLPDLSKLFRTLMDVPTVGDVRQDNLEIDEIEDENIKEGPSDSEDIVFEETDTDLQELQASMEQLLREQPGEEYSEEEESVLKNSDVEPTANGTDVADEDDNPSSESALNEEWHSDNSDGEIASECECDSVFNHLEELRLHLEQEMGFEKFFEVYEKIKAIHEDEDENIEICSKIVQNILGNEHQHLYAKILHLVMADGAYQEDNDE
Particulars: at 0.1 µM.

Assay [3] deals with T2, Serine/threonine-protein kinase Nek1 (Homo sapiens). Particulars: at 1 µM.
For assay [4], the target named is T3, Serine/threonine-protein kinase Nek2 (Homo sapiens) (UniProt P51955).
T3 sequence (whole entry): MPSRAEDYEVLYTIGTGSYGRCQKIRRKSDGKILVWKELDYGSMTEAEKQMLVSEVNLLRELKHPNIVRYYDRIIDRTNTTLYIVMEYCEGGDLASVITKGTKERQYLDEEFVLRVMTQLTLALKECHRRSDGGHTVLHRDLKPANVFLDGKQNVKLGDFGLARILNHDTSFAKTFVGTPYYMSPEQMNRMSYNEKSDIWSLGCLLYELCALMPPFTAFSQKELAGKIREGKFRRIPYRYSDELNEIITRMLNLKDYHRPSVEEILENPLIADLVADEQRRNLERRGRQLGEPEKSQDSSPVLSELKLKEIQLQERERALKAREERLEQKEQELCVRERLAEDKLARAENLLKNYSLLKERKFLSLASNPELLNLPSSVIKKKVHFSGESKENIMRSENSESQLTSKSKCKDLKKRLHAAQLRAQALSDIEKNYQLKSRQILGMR
The following applies: at 0.1 µM.

Assay [5] addresses T3, Serine/threonine-protein kinase Nek2 (Homo sapiens). Particulars: at 1 µM.
In assay [6] the target is Serine/threonine-protein kinase Nek6 (Homo sapiens) (UniProt Q9HC98). The following applies: at 0.1 µM.
Serine/threonine-protein kinase Nek6 (Homo sapiens), sequence (Q9HC98 whole entry): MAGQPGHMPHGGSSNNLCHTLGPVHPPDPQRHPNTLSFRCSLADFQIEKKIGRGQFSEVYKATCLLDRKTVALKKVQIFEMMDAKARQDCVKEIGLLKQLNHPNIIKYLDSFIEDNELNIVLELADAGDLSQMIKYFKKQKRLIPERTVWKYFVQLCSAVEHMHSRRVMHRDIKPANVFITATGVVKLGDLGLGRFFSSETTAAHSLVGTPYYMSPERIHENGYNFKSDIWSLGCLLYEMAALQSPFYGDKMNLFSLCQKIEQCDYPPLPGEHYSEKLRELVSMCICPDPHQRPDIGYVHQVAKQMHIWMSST
Assay [7] has the same target. The following applies: at 1 µM.
Assay [8] deals with Serine/threonine-protein kinase Nek7 (Homo sapiens) (UniProt Q8TDX7). Particulars: at 0.1 µM.
Serine/threonine-protein kinase Nek7 (Homo sapiens), sequence (Q8TDX7 whole entry, looked up): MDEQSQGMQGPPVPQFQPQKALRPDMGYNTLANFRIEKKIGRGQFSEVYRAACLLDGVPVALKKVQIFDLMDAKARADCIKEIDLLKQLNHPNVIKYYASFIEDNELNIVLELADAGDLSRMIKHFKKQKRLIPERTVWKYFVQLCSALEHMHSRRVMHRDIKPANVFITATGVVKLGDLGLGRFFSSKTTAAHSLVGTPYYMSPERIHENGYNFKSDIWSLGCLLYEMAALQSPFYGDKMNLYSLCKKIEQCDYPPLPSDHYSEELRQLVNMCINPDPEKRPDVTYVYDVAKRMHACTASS
The target is the same in assay [9]. The following applies: at 1 µM.
The target of assay [10] is T4, Serine/threonine-protein kinase Nek9 (Homo sapiens) (UniProt Q8TD19).
T4 sequence (whole entry): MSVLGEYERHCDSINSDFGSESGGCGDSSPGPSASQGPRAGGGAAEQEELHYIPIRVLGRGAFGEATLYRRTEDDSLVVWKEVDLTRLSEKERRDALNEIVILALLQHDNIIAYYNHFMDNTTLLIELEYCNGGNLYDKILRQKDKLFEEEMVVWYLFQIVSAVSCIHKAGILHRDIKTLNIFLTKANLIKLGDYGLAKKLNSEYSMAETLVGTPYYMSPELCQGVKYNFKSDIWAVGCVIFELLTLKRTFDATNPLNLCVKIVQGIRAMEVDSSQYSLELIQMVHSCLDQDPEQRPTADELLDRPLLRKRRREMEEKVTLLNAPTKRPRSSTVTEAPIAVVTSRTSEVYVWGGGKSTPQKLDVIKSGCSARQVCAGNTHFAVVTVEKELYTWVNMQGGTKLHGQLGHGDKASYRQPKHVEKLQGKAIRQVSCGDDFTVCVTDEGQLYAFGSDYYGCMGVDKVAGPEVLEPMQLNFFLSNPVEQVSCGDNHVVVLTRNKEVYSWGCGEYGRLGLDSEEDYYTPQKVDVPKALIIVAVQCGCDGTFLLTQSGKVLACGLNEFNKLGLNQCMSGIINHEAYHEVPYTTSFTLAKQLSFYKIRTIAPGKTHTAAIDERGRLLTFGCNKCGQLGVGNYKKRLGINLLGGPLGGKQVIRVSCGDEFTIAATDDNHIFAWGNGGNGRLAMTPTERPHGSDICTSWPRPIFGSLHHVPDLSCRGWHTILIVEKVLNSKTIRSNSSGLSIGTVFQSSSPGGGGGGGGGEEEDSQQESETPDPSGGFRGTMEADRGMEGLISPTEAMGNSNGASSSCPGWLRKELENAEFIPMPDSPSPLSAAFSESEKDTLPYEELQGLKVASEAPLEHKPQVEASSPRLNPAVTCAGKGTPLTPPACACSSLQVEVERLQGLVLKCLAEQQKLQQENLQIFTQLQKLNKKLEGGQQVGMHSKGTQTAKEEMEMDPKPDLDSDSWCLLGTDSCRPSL
Particulars: at 0.1 µM.

The target of assay [11] is T4, Serine/threonine-protein kinase Nek9 (Homo sapiens). The following applies: at 1 µM.
Assay [12] has as its target Serine/threonine-protein kinase PLK1 (Homo sapiens) (UniProt P53350). Particulars: at 0.1 µM.
For assay [13] the target is unchanged. The following applies: at 1 µM.
Assay [14] deals with T5, Dual specificity protein kinase TTK (Homo sapiens) (UniProt P33981).
T5 sequence (whole entry): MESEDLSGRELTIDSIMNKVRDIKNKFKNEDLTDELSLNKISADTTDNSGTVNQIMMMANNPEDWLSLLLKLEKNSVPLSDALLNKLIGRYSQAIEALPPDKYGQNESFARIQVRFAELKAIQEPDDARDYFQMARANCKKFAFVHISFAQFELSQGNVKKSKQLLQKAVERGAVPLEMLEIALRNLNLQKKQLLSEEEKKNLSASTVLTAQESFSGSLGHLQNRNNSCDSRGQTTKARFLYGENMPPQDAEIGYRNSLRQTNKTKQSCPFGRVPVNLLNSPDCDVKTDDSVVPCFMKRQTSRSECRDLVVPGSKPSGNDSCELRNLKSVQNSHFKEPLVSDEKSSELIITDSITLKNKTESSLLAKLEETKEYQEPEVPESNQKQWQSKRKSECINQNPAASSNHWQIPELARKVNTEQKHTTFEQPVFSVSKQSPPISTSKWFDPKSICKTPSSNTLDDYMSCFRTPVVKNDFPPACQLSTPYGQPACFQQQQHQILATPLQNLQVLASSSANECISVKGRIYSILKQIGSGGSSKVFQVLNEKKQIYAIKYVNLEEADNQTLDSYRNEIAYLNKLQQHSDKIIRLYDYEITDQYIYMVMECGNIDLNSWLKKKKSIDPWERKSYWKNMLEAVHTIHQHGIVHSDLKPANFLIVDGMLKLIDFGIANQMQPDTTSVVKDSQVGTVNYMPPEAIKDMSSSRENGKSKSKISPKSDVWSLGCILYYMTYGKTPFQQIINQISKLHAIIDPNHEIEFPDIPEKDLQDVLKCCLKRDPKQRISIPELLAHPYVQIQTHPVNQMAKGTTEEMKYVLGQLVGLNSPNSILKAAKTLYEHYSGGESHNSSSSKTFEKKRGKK
Particulars: at 0.1 µM.

The subject of assay [15] is T6, Receptor-type tyrosine-protein kinase FLT3 (Homo sapiens), P36888 [D835Y].
T6 sequence (whole entry): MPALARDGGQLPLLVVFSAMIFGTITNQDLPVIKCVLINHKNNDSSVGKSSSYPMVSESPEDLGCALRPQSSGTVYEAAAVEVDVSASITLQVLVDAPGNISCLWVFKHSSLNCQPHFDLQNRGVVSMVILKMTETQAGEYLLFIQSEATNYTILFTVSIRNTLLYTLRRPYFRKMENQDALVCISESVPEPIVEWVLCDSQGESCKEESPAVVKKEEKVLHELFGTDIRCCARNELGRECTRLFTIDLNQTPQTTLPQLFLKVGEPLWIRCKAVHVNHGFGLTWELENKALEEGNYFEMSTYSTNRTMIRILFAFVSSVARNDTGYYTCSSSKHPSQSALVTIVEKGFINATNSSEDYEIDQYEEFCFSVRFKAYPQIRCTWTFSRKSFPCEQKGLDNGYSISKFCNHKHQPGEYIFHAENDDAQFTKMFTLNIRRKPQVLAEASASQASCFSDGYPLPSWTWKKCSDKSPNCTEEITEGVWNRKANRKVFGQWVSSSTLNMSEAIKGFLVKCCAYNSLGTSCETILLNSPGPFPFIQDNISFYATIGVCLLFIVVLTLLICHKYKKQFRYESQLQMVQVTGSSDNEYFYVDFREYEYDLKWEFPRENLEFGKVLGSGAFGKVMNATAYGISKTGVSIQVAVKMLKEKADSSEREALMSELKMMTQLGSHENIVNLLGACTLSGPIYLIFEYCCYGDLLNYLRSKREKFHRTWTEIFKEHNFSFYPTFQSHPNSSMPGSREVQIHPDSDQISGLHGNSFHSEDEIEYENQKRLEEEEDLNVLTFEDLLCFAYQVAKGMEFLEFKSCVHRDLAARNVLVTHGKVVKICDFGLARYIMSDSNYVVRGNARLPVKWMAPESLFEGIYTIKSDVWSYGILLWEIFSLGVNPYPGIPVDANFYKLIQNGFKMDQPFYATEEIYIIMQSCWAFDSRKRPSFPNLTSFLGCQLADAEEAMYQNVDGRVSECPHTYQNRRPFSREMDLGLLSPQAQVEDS
The following applies: at 1 µM.

In assay [16] the target is Vascular endothelial growth factor receptor 3 (Homo sapiens) (UniProt P35916). The following applies: at 0.1 µM.
Vascular endothelial growth factor receptor 3 (Homo sapiens), sequence (P35916 whole entry): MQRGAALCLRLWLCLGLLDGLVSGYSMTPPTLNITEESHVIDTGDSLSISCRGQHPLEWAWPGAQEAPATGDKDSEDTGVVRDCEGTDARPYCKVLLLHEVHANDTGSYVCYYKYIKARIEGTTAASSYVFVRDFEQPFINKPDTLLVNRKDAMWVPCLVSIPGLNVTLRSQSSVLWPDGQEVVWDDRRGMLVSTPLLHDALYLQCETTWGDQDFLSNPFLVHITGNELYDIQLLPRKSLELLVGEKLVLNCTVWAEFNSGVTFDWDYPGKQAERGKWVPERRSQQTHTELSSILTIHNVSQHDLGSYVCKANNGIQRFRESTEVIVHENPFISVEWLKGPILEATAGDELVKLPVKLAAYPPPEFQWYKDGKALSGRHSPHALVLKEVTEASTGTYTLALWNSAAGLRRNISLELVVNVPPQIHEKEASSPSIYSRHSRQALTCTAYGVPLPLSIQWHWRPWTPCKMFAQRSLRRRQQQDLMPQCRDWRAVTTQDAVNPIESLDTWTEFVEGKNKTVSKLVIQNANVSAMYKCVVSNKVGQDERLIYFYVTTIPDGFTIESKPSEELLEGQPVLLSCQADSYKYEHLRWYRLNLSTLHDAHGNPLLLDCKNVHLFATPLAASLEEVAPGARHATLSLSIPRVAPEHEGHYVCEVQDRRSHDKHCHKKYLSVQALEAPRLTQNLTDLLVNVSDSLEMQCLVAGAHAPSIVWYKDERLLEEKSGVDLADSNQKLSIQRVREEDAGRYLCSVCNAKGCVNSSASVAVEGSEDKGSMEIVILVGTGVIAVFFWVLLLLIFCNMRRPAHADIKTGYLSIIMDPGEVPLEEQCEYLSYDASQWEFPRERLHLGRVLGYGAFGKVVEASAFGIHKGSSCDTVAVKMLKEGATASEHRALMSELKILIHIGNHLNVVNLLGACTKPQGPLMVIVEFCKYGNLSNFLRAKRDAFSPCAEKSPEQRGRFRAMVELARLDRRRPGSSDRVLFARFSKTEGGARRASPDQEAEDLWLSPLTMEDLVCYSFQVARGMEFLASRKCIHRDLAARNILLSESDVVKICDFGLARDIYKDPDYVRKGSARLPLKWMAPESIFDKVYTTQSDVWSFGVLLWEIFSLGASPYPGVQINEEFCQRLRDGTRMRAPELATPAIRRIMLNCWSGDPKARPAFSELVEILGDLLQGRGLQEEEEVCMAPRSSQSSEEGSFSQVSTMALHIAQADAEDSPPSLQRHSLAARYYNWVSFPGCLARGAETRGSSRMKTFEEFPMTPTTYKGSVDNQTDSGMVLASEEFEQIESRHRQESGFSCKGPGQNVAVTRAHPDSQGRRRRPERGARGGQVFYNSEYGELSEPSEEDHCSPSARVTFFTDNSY
For assay [17] the target is unchanged. The following applies: at 1 µM.
The target of assay [18] is Macrophage colony-stimulating factor 1 receptor (Homo sapiens) (UniProt P07333). Particulars: at 0.1 µM.
Macrophage colony-stimulating factor 1 receptor (Homo sapiens), sequence (P07333 whole entry): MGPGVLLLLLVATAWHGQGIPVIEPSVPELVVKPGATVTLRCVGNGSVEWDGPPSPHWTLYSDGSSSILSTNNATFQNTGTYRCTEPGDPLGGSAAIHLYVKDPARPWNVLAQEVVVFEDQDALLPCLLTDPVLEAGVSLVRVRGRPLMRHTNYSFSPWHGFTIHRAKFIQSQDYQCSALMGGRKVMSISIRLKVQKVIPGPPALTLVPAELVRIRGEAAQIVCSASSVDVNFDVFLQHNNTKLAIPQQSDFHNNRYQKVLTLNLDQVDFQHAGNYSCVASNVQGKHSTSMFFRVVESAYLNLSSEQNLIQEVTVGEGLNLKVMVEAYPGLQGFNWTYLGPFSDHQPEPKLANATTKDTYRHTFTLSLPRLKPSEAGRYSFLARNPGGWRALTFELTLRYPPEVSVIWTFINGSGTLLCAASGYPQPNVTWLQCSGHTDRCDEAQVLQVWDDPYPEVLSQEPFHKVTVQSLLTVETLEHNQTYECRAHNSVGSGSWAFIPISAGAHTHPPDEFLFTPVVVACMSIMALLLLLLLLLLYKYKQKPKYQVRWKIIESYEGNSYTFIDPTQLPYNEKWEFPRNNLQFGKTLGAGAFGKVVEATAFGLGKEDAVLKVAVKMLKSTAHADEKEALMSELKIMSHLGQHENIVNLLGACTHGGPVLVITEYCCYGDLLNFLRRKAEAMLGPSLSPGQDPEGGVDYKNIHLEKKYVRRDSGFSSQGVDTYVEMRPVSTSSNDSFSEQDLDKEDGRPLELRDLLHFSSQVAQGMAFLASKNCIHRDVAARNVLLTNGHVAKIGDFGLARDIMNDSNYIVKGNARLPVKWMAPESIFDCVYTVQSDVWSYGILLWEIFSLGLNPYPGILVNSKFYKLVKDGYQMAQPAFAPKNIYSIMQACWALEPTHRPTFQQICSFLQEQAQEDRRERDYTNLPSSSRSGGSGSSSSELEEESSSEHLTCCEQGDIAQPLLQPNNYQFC
Assay [19] shares this target. Particulars: at 1 µM.
Assay [20] addresses Tyrosine-protein kinase Fyn (Homo sapiens) (UniProt P06241). Particulars: at 0.1 µM.

Serine/threonine-protein kinase PLK1 (Homo sapiens), sequence (P53350 whole entry): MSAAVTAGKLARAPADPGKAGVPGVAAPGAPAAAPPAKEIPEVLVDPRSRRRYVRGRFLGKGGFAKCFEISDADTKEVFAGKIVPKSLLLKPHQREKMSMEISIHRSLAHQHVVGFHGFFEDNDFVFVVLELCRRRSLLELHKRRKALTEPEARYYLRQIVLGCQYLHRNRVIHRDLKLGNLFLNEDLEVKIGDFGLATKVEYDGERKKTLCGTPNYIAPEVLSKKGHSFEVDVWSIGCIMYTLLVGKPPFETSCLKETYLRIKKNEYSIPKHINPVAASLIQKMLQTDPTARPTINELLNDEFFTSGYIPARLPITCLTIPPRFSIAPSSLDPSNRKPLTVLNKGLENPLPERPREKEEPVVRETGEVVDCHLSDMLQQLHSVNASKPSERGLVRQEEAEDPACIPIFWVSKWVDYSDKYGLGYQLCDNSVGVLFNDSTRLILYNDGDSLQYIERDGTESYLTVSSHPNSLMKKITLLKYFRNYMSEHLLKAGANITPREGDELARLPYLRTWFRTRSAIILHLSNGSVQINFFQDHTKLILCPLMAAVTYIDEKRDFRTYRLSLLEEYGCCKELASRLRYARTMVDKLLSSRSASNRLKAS
Tyrosine-protein kinase Fyn (Homo sapiens), sequence (P06241 2-537 limits assumed): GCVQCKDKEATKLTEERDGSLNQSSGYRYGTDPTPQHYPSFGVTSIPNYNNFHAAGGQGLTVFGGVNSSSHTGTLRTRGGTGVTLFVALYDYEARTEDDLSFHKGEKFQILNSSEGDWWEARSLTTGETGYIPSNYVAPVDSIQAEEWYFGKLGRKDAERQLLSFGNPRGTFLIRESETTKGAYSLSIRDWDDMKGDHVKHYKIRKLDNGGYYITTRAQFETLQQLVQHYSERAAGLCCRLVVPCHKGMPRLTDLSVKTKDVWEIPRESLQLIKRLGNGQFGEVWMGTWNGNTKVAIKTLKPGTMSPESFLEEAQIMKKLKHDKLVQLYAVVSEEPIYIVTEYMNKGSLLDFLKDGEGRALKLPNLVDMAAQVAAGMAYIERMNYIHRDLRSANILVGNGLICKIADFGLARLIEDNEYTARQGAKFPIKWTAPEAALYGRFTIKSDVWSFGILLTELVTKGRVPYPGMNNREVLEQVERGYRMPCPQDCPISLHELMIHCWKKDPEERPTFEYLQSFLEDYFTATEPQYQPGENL

For the molecule `O=C(Nc1ccc(Oc2ccc3[nH]c(NC(=O)c4ccco4)nc3c2)cc1)Nc1cc(C(F)(F)F)ccc1F`, the inhibition in [1] was -0.41%; in assay [2] it was 0.66%; in [3], 0.27%; in assay [4], 0.32%; in [5] it was 0.28%; in assay [6] it was -0.01%. Further, the inhibition is -0.32% in assay [7]; 0.83% in [8]; 0.99% in [9]; -0.1% in assay [10]; 6.87% in assay [11]; 0.92% in [12]. Also, the inhibition was 1.34% in [13]; -0.11% in assay [14]; 30.6% in assay [15]; -7.79% in assay [16]; 38.1% in assay [17]; 15.4% in [18]. Further, the inhibition in assay [19] is 72.8%; in assay [20], -1.01%.

These data come from ChEMBL document CHEMBL1961873, “Compounds: GSK PKIS; Assays: Nanosyn kinase panel” (2012).
